SARS PLP yeast – blocks SARS-CoV papain-like protease in a yeast assay; 330,000 compounds, 0.19% hits; Potency, µM (highest dose often 32.9 µM), usual class: activators; S. cerevisiae expressing SARS-CoV PLpro, growth rescue; calls by dose curve; further: nearly all actives have a fitted effect of over 55% in size
CHX counter – counter-screen hit for Shiga toxin inhibitors, cycloheximide | cell reporter, cycloheximide protein synthesis inhibition counterscreen | max response, % | 300,000 compounds, 12% hits | AID 2314; in the data active means max response mostly above about 13%, no sharp cut-off; inactive means mostly below about 14%; further: read at 38.3 µM for the half of the compounds with a filed dose
Shiga inhibitor – blocks Shiga toxin action in Vero cells. Vero cells, Shiga toxin protein synthesis inhibition reporter. inhibition, % at 38.7 µM. 290,000 compounds, 9.2% hits. AID 2315; in the data active means inhibition mostly above about 28%, no sharp cut-off; inactive means mostly below about 43%
Pf growth 96h – P. falciparum growth inhibition at 96 hours; P. falciparum luciferase reporter growth, 96 h; Potency, µM (doses to about 28.7 µM), usual class: inhibitors; 320,000 compounds, 6.9% hits; AID 504834
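Readout is luminescence from an integrated firefly luciferase in P. falciparum. Red cells, 2% hematocrit and 0.05% parasitemia final, were cultured with compound through two parasite generations (96 hours) at 37 C, 5% CO2.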
AMA1-RON2 inh – AMA1-RON2 (P. falciparum) interaction inhibition; AlphaScreen AMA1-biotinylated RON2 peptide binding; 360,000 compounds, 0.2% hits; Potency, µM (titrated, usually from 58.2 µM), most hits filed as inhibitors; further: nearly all actives have a fitted effect of over 45% in size
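AMA1 (3D7) with his tag at 25 nM final met compounds first, then biotinylated RON2 peptide at 25 nM; detection used donor plus acceptor beads, 10 µg/mL apiece, read by AlphaScreen after 30 min at room temperature.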
Pf growth 48h – P. falciparum growth inhibition at 48 hours (one generation) | P. falciparum luciferase growth in erythrocytes, 48 h | Potency, µM (series often up to 28.7 µM), usual class: inhibitors | 310,000 compounds, 5.9% hits
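Parasite viability was followed by luminescence of a genomically integrated firefly luciferase. Cultures held 0.1% parasitemia at 2% hematocrit (final), incubated under 5% CO2 at 37 C.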
Numbers stand for hits; . = inactive; ? = inconclusive; / = no result given; ! = not confirmed by another sample; [ ] = dose if it differs, or a comment. A selection: hits, their analogues and other compounds. The true share with any hit is near 19%. Unless noted, the call rests on the fitted dose curve; in most records, active means well fitted curve in the direction sought with a large enough effect; inconclusive means small, poorly fitted or top-dose-only effect, or another doubt; inactive means no such curve, though single readings can be large; an effect the other way counts as inactive or inconclusive.

SMILES | SARS PLP yeast | CHX counter | Shiga inhibitor | Pf growth 96h | AMA1-RON2 inh | Pf growth 48h
Cc1ccccc1OCC(=O)NNC(=O)CSc1nc(N)cc(N)n1 | . | . | . | 8.28µM | . | .
O=C(COn1nnc2ccccc21)N1CCN(Cc2ccccc2)CC1 | . | 50.0 | 96.1 | . | . | .
CC(C)CN1CCN(Cc2c[nH]c3ccccc23)CC1CCO (centres undefined) | . | . | / | 9.3µM | . | .
O=C(COC(=O)/C=C/c1cccc(F)c1)NC(=O)NCc1ccccc1 | . | / | / | / | . | /
COc1cc(/C=N/NC(=O)c2cc(C)oc2C)cc(OC)c1OC | . | . | . | . | . | .
O=C(O)c1cccc(Nc2ncnc3ccc(Br)cc23)c1 | . | 25 | 43 | . | . | .
COCCCNC(=O)C[C@@H]1C[C@@]2(C(=O)OC)CC(C)(C)CC=C2N(Cc2ccc3c(c2)OCO3)C1=O | / | / | / | / | . | /
COc1ccc(NC(=O)C2CCCO2)cc1 (centres undefined) | . | 16 | . | . | . | .
C[C@@H]1COc2cc(N3CCSCC3)ccc2S(=O)(=O)N1 | / | / | / | / | . | /
c1ccc(C[n+]2csc3ccccc32)cc1 | . | . | 108.8 | . | ? | .
CC(C)OC(=O)c1ccc2nc3ccccc3nc2c1 | . | 87 | 125 | . | . | .
CC1CN(C(=O)c2cc([N+](=O)[O-])cc([N+](=O)[O-])c2)CC(C)O1 (centres undefined) | . | 42 | 104 | . | . | .
CN(C(=O)COC(=O)c1nc(Cl)ccc1Cl)c1ccccc1 | . | . | . | ? | . | .
COc1ccccc1/C=C/C(=O)OCCN1C(=O)c2ccccc2C1=O | . | . | . | . | . | .
Cc1ccc(-c2nc3c(Cl)cc(C(F)(F)F)cn3c2Cc2ccccc2)cc1 | / | / | / | / | . | /
COc1ccc(S(=O)(=O)N2CCCCC2)cc1NC(=O)c1ccc(N2CCCC2=O)cc1 | . | / | / | ? | . | 9.3µM
Cc1c(C(=O)N2CCCCC2)nn(-c2ccc(Cl)cc2)c(=O)c1C#N | . | . | . | . | . | .
Cc1ccc(-c2nnc(CN3CCCCC3C)o2)cc1 (centres undefined) | . | . | . | . | . | .
Cc1cc(NCc2ccccc2)nc(-c2ccccc2O)n1 | . | . | . | . | . | ?
COc1ccc(O[C@H]2C=C[C@@H](c3ccccc3)O[C@@H]2COC(=O)CC/C(C)=N/O[C@@H](C)c2cn([C@H](CO)Cc3ccccc3)nn2)cc1 | . | . | . | ? | / | ?
O=C(COC(=O)c1ccccc1NCCO)Nc1cc(C(F)(F)F)ccc1N1CCOCC1 | . | . | . | ? | . | ?
Cc1cccc(OCCn2c(S(=O)(=O)O)nc3ccccc32)c1 | . | . | . | . | . | .
CCc1nnc(NC(=O)c2ccc(N3C(=O)CCC3=O)cc2)s1 | . | 16 | . | . | . | .
Cc1ccc(OCc2cc(C(=O)NCC(C)(C)N3CCOCC3)no2)cc1C | . | . | . | . | . | ?
O=C(N/N=C/c1cccs1)c1ccc(-n2cccc2)cc1 | . | 22 | . | ? | ? | ?
SMILES | SARS PLP yeast | CHX counter | Shiga inhibitor | Pf growth 96h | AMA1-RON2 inh | Pf growth 48h
COc1ccc(C2C(C(=O)c3cccs3)=C(O)C(=O)N2c2cccc(C)n2)cc1 (centres undefined) | . | . | . | . | . | .
COCC(=O)N(Cc1cc2ccc(C)cc2[nH]c1=O)c1cccc(C)c1 | . | . | . | ? | . | ?
Cc1[nH]c(-c2ccc(F)cc2)cc1C(=O)N1CCN(c2ccccc2F)CC1 | . | . | . | 3.7µM | . | .
OCCC1CN(CCCc2ccccc2)CCN1Cc1ccccc1 (centres undefined) | . | . | . | . | . | .
CC(=O)N1CCN(c2ccc(NC(=O)c3ccc(C)cc3)cc2)CC1 | . | . | . | . | . | .
Cc1cc(Cl)c2oc(C(=O)N3CCN(C(=O)c4ccco4)CC3)c(C)c2c1 | . | 38.4 | 65.3 | . | . | ?
Cc1cccc(NC(=O)CN2CCCCCC2)c1 | . | . | . | . | . | .
O=C(CCC1CCCN(C(=O)Cc2cccc(F)c2)C1)N1CCN(c2ccccn2)CC1 (centres undefined) | . | 50 | 71 | . | . | .
COc1ccc(C2CC(=O)C3=C(C2)NC(C)=C(C(=O)Nc2ccccc2C)C3c2coc3ccc(C)cc3c2=O)cc1OC (centres undefined) | . | . | . | ? | . | 2.33µM
CCN(CC)CCN(C(=O)CCS(=O)(=O)c1ccccc1)c1nc2c(C)cc(C)cc2s1 | . | . | . | . | . | .
Cc1ccc(NC(=O)CSc2ccc(-c3ccccn3)nn2)cc1 | ? | . | . | ? | . | ?
CCCCc1nc2cc(C(=O)NCc3cc(C)n(C)n3)ccc2o1 | . | 25 | 78 | . | . | .
O=C(NC1C=CS(=O)(=O)C1)c1sc2ccccc2c1Cl (centres undefined) | . | 17.3 | . | / | . | 8.28µM
Cc1ccc(S(=O)(=O)NCC(=O)NCC(=O)OCc2c(F)cccc2Cl)cc1 | . | 13.1 | . | . | . | ?
COC(=O)[C@@]12C[C@@H](CC(=O)NCCC(C)C)C(=O)N(Cc3ccc4c(c3)OCO4)C1=CCC(C)(C)C2 | / | / | / | / | . | /
C/C(=N\NC(=S)Nc1cccc(C)c1)c1cccc(N)c1 | . | . | . | . | . | ?
O=C(OCC(=O)N1CCOCC1)c1cc(-c2ccccc2)nc2ccccc12 | . | / | / | / | . | /
CC(C)NC(=O)N(Cc1ccccc1)Cc1cccs1 | . | . | . | . | . | .
COc1ccc(Cc2nnc(NC(=O)C3CCCO3)s2)cc1 (centres undefined) | . | 24 | . | ? | . | .
COc1ccc(S(=O)(=O)N2CCCCC2)cc1NC(=O)c1ccc2c(c1)OCO2 | . | . | . | . | . | .
Cn1c(=O)c2cc(S(=O)(=O)Nc3ccc4c(c3)OCO4)ccc2n(C)c1=O | . | . | . | / | . | ?
Cc1cc(=O)[nH]c(N/N=C/c2c(F)c(F)c(F)c(F)c2F)n1 | . | . | . | . | . | /
O=C(CCCc1c[nH]c2ccccc12)N1CCCCCC1 | . | 20 | . | 5.9µM | . | .
COc1ccc(OC)c(C2=NOC(C(=O)Nc3cccc(C(C)=O)c3)C2)c1 (centres undefined) | . | . | . | 9.3µM | . | .
CCOC(=O)C1(C)CCCCN1C(=O)c1cccs1 (centres undefined) | / | / | / | / | . | /
SMILES | SARS PLP yeast | CHX counter | Shiga inhibitor | Pf growth 96h | AMA1-RON2 inh | Pf growth 48h
CCCCCCCCN1C(=O)[C@H](CC(=O)N2CCCC2)C[C@@]2(C(=O)OC)CCCCC=C12 | / | / | / | / | . | /
Cc1ccccc1-c1nsc(SCC(=O)Nc2ccc3c(c2)OCO3)n1 | . | 33 | . | . | .[11.6 µM] | ?
NC(=O)c1ccc2nc(-c3ccc(Oc4ccc(Cl)cc4)cc3)[nH]c2c1 | / | . | 45 | / | / | /
COc1ccc(NC(=O)CCC(=O)Nc2nnc(C(F)(F)F)s2)c(OC)c1 | . | . | . | . | . | /
Cc1cc(C)nc(Nc2n[nH]c(-c3ccc(C(C)(C)C)cc3)n2)n1 | . | . | . | . | . | ?
CC(=O)N1CCN(c2cc3c(cc2F)c(=O)c(C(=O)O)cn3C2CC2)CC1 | . | . | . | .[5.75 µM] | . | ?

Bioassay records: PubChem, National Center for Advancing Translational Sciences (NCATS)
